Test results taken from PubChem BioAssay (Tox21).
Records with an inconclusive call do not appear. Activity calls are given as the source filed them. The call rests on the fitted dose curve; in most records, active means well fitted curve in the direction sought with a large enough effect in the repeat runs; inconclusive means weak or mixed curves; inactive means no such curve, though single readings can be large; an effect the other way counts as inactive or inconclusive.
Further: nearly all actives have a fitted effect of over 50% in size.
On the % scale 0 is the no-effect control and ±100 the full control effect.

Experiment: qHTS RealTime-Glo MT Cell Viability Assay in HEK293 cells - 32 hour (AID 1224868); further: potency means the concentration at half of the fitted maximal effect; on activity change, negative = cytotoxic: top concentration of the series differs between compounds
Details: RealTime-Glo luminescence; series mostly up to 76.8 µM; activity change, negative = cytotoxic: at the top concentration
Procedure, shortened: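 Quantitative high-throughput screen of the Tox21 10K library in HEK293: cells and RealTime-Glo reagents plated together, compound added at 5 h, luminescence monitored through 40 h at 37 C.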
With `O=S(=O)(O)c1cc(S(=O)(=O)O)c2ccc3c(S(=O)(=O)O)cc(S(=O)(=O)O)c4ccc1c2c43` the activity change, negative = cytotoxic was 2.34% [at 15.8 µM] (inactive).
With `CC(C)(C)c1cc(/C=C2\SC(=N)NC2=O)cc(C(C)(C)C)c1O` the Potency was 49 µM (active).
For `O=C(O)CCn1c2c(c3ccccc31)C[C@H](NS(=O)(=O)c1ccc(F)cc1)CC2`, the “activity change, negative = cytotoxic” value was 14% [at 35.3 µM] (inactive).
In the case of `O=C(O)c1cccc(Cl)n1`, the “activity change, negative = cytotoxic” value is reported as 6.98% (inactive).
With `CCCCCCCCCCCCCc1ccccc1` the “activity change, negative = cytotoxic” value was -7.81% [at 35.3 µM] (inactive).
In the case of `CCCCCCC(C)Nc1ccc(Nc2ccccc2)cc1` (stereo not given), the Potency is reported as 24.5 µM (active).
In the case of `CCCCCCC(C)OC(=O)COc1nc(F)c(Cl)c(N)c1Cl` (stereo not given), the “activity change, negative = cytotoxic” value is reported as -22.7% (inactive).
With `C/C=C/c1ccc(OC)c(OC)c1` the “activity change, negative = cytotoxic” value was -18% (inactive).
In the case of `O=C(O)CCCCCCC(=O)O`, the “activity change, negative = cytotoxic” value is reported as -3.1% (inactive).
For `Cc1cc(C)c(C=O)c(C)c1`, the “activity change, negative = cytotoxic” value was 13.2% (inactive).
In the case of `CCC(C)C(=O)OC` (stereo not given), the “activity change, negative = cytotoxic” value is reported as 7.82% (inactive).
With `CC1(C)C(=O)N(CO)C(=O)N1CO` the “activity change, negative = cytotoxic” value was 6.83% (inactive).
For `CCCCCCCC(C)=O`, the “activity change, negative = cytotoxic” value was 0.262% (inactive).
For `CCCCC(CC)COC(=O)c1ccc(O)cc1` (stereo not given), the Potency was 54.7 µM (active).
In the case of `C=C/C=C/C=C/CCCCC`, the activity change, negative = cytotoxic is reported as 0.818% [at 15.8 µM] (inactive).
For `Clc1nc2ccccc2s1`, the “activity change, negative = cytotoxic” value was -6.56% (inactive).
For `COc1nccnc1CC(C)C`, the “activity change, negative = cytotoxic” value was 10.5% (inactive).
In the case of `CC1CCCCN1CCCOC(=O)c1ccc(OC2CCCCC2)cc1` (stereo not given), the Potency is reported as 21.3 µM (active).
In the case of `CCC(=O)CC(C)CC` (stereo not given), the activity change, negative = cytotoxic is reported as 3.77% [at 0.29 µM] (inactive).
In the case of `CCCCCCCCCCc1ccccc1`, the “activity change, negative = cytotoxic” value is reported as -1.83% (inactive).
For `CC(C)=CC1CC(C)CCO1` (stereo not given), the “activity change, negative = cytotoxic” value was 2.83% (inactive).
For `CCc1ccc(O)c(C(C)(C)C)c1`, the “activity change, negative = cytotoxic” value was -14.3% (inactive).
For `CCC(C)c1ccccc1` (stereo not given), the “activity change, negative = cytotoxic” value was 5.71% (inactive).
With `Clc1cccnc1` the “activity change, negative = cytotoxic” value was -5.33% (inactive).
For `Cc1cc(=O)[nH]c(=O)[nH]1`, the “activity change, negative = cytotoxic” value was 0.794% (inactive).
In the case of `CC(=O)OC1CCCCC1`, the “activity change, negative = cytotoxic” value is reported as -5.97% (inactive).
For `COC(=O)CC(C)CCC=C(C)C` (stereo not given), the “activity change, negative = cytotoxic” value was 8.14% (inactive).
With `O=S(=O)(O)CCCN1CCOCC1` the “activity change, negative = cytotoxic” value was 14.4% (inactive).
For `Cc1cn[nH]c1`, the “activity change, negative = cytotoxic” value was 6.49% [at 35.3 µM] (inactive).
In the case of `O=Cc1ccc(F)cc1`, the “activity change, negative = cytotoxic” value is reported as -1.71% (inactive).

Experiment: A CellTox Green Cytotoxicity Assay to monitor cytotoxicity in HEK293 cells - 0 hour (AID 1224869)
Details: CellTox Green fluorescence; series mostly up to 76.8 µM; cytotoxicity: at the top concentration
Procedure, shortened: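 Dead-cell fluorescence measured kinetically: asymmetric cyanine dye, HEK293, 600 cells/well, 5 h settle, 23 nL cpd/DMSO, 37 C, reads 0–40 h every 8 h.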
With `CC(C)(C)c1cc(/C=C2\SC(=N)NC2=O)cc(C(C)(C)C)c1O` the “cytotoxicity” value was 18.7% (inactive).
For `Clc1cc(Cl)c(-c2c(Cl)c(Cl)cc(Cl)c2Cl)cc1Cl`, the “cytotoxicity” value was -1.23% [at 35.3 µM] (inactive).
In the case of `O=C(O)CCn1c2c(c3ccccc31)C[C@H](NS(=O)(=O)c1ccc(F)cc1)CC2`, the “cytotoxicity” value is reported as 1.88% [at 35.3 µM] (inactive).
In the case of `CCCCCCCCCCCCCc1ccccc1`, the “cytotoxicity” value is reported as -0.619% [at 35.3 µM] (inactive).
For `CCCCCCC(C)Nc1ccc(Nc2ccccc2)cc1` (stereo not given), the “cytotoxicity” value was -8.46% (inactive).
With `CCCCCCC(C)OC(=O)COc1nc(F)c(Cl)c(N)c1Cl` (stereo not given) the “cytotoxicity” value was -1.52% (inactive).
In the case of `C/C=C/c1ccc(OC)c(OC)c1`, the “cytotoxicity” value is reported as -0.848% (inactive).
For `O=C(O)CCCCCCC(=O)O`, the “cytotoxicity” value was -0.728% (inactive).
For `Cc1cc(C)c(C=O)c(C)c1`, the “cytotoxicity” value was 5.92% (inactive).
With `CCC(C)C(=O)OC` (stereo not given) the “cytotoxicity” value was -5.59% (inactive).
For `CC1(C)C(=O)N(CO)C(=O)N1CO`, the “cytotoxicity” value was 3.25% (inactive).
For `CCCCCCCC(C)=O`, the “cytotoxicity” value was 0.666% (inactive).
In the case of `CCCCC(CC)COC(=O)c1ccc(O)cc1` (stereo not given), the Potency is reported as “inactive”.
With `Clc1nc2ccccc2s1` the “cytotoxicity” value was 0.0925% (inactive).
In the case of `CCOB(OCC)OCC`, the “cytotoxicity” value is reported as -13.2% (inactive).
With `CC1CCCCN1CCCOC(=O)c1ccc(OC2CCCCC2)cc1` (stereo not given) the “cytotoxicity” value was 2.35% [at 35.3 µM] (inactive).
In the case of `Oc1c(Br)cc(Br)c2cccnc12`, the “cytotoxicity” value is reported as -2.2% [at 35.3 µM] (inactive).
In the case of `CCC(=O)CC(C)CC` (stereo not given), the cytotoxicity is reported as 6.34% [at 0.29 µM] (inactive).
With `CCCCCCCCCCc1ccccc1` the “cytotoxicity” value was -1.05% (inactive).
For `CC(C)=CC1CC(C)CCO1` (stereo not given), the “cytotoxicity” value was 1.31% (inactive).
For `CCc1ccc(O)c(C(C)(C)C)c1`, the “cytotoxicity” value was -0.853% (inactive).
In the case of `CCC(C)c1ccccc1` (stereo not given), the “cytotoxicity” value is reported as -3.03% (inactive).
In the case of `Clc1cccnc1`, the “cytotoxicity” value is reported as 0.535% (inactive).
In the case of `CNC(=S)NN`, the “cytotoxicity” value is reported as 6.69% (inactive).
In the case of `Cc1cc(=O)[nH]c(=O)[nH]1`, the “cytotoxicity” value is reported as -3.08% (inactive).
For `CC(=O)OC1CCCCC1`, the “cytotoxicity” value was -4.63% (inactive).
For `COC(=O)CC(C)CCC=C(C)C` (stereo not given), the “cytotoxicity” value was 5.12% (inactive).
In the case of `O=S(=O)(O)CCCN1CCOCC1`, the “cytotoxicity” value is reported as 2.29% (inactive).
For `Cc1cn[nH]c1`, the “cytotoxicity” value was -2.97% [at 35.3 µM] (inactive).
For `CC(CN(C)C)CN1c2ccccc2CCc2ccccc21` (stereo not given), the “cytotoxicity” value was -10.9% [at 35.3 µM] (inactive).
With `O=Cc1ccc(F)cc1` the “cytotoxicity” value was 0.181% (inactive).

Experiment: qHTS RealTime-Glo MT Cell Viability Assay in HepG2 cells - 40 hour (AID 1224870)
Details: RealTime-Glo luminescence; series mostly up to 76.8 µM; activity change, negative = cytotoxic: at the top concentration
Procedure, shortened: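 Real-time viability: cells seeded at 600 per well together with NanoLuc and cell-permeant prosubstrate, compounds added after 5 h incubation. Luminescence tracked at 0, 8, 16, 24, 32 and 40 h of exposure.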
In the case of `O=S(=O)(O)c1cc(S(=O)(=O)O)c2ccc3c(S(=O)(=O)O)cc(S(=O)(=O)O)c4ccc1c2c43`, the activity change, negative = cytotoxic is reported as 8.14% [at 15.8 µM] (inactive).
With `O=C(O)CCn1c2c(c3ccccc31)C[C@H](NS(=O)(=O)c1ccc(F)cc1)CC2` the “activity change, negative = cytotoxic” value was 2.32% [at 35.3 µM] (inactive).
In the case of `O=C(O)c1cccc(Cl)n1`, the “activity change, negative = cytotoxic” value is reported as -1.63% (inactive).
With `CCCCCCCCCCCCCc1ccccc1` the “activity change, negative = cytotoxic” value was 23.2% [at 35.3 µM] (inactive).
In the case of `CCCCCCC(C)OC(=O)COc1nc(F)c(Cl)c(N)c1Cl` (stereo not given), the “activity change, negative = cytotoxic” value is reported as -3.32% (inactive).
In the case of `C/C=C/c1ccc(OC)c(OC)c1`, the “activity change, negative = cytotoxic” value is reported as 4.41% (inactive).
For `O=C(O)CCCCCCC(=O)O`, the “activity change, negative = cytotoxic” value was -0.789% (inactive).
With `CC1(C)C(=O)N(CO)C(=O)N1CO` the “activity change, negative = cytotoxic” value was -3.51% (inactive).
For `CCCCC(CC)COC(=O)c1ccc(O)cc1` (stereo not given), the Potency was “inactive”.
With `C=C/C=C/C=C/CCCCC` the activity change, negative = cytotoxic was 24.6% [at 15.8 µM] (inactive).
For `Clc1nc2ccccc2s1`, the “activity change, negative = cytotoxic” value was 30.2% (inactive).
With `CCOB(OCC)OCC` the “activity change, negative = cytotoxic” value was -3.79% (inactive).
In the case of `Oc1c(Br)cc(Br)c2cccnc12`, the “activity change, negative = cytotoxic” value is reported as -12.5% [at 35.3 µM] (inactive).
In the case of `c1ccc(Sc2ccccc2)cc1`, the “activity change, negative = cytotoxic” value is reported as -3.26% (inactive).
For `CCCCCCCCCCc1ccccc1`, the “activity change, negative = cytotoxic” value was 1.83% (inactive).
With `CC(C)=CC1CC(C)CCO1` (stereo not given) the “activity change, negative = cytotoxic” value was 3.37% (inactive).
In the case of `CCc1ccc(O)c(C(C)(C)C)c1`, the “activity change, negative = cytotoxic” value is reported as -8.41% (inactive).
In the case of `CCC(C)c1ccccc1` (stereo not given), the “activity change, negative = cytotoxic” value is reported as -0.747% (inactive).
With `Clc1cccnc1` the “activity change, negative = cytotoxic” value was -5.47% (inactive).
In the case of `Cc1cc(=O)[nH]c(=O)[nH]1`, the “activity change, negative = cytotoxic” value is reported as -6.29% (inactive).
In the case of `COC(=O)CC(C)CCC=C(C)C` (stereo not given), the “activity change, negative = cytotoxic” value is reported as -0.608% (inactive).
With `Cc1cn[nH]c1` the “activity change, negative = cytotoxic” value was 2.53% [at 35.3 µM] (inactive).
In the case of `CC(CN(C)C)CN1c2ccccc2CCc2ccccc21` (stereo not given), the “activity change, negative = cytotoxic” value is reported as -9.43% [at 35.3 µM] (inactive).
In the case of `O=Cc1ccc(F)cc1`, the “activity change, negative = cytotoxic” value is reported as 0.6% (inactive).
